Some of the results follow. How many sequences the whole screen found active is unknown.

In this assay the target is furin, P09958. In words: furin cleavage Z-score vs untreated control; higher = more cleavage, active = 3.5 or more, inactive = 1 or less, 8 variable residues between constant flanks. The procedure, abridged:
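Magnetic beads held 8-mer peptides by the N-terminus, each fused to a cDNA oligonucleotide, and purified furin was added for 7.5, 15 or 30 min. Released DNA was sequenced after PCR adapter tagging. The cleavage Z-score is the log count relative to furin-free reactions, lowess-adjusted and divided by median absolute deviation.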
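Note: purified furin at 1:10 enzyme:substrate in 50 mM HEPES pH 7.5.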

Chain of furin, P09958 (P09958 whole entry, the tested form may be a part): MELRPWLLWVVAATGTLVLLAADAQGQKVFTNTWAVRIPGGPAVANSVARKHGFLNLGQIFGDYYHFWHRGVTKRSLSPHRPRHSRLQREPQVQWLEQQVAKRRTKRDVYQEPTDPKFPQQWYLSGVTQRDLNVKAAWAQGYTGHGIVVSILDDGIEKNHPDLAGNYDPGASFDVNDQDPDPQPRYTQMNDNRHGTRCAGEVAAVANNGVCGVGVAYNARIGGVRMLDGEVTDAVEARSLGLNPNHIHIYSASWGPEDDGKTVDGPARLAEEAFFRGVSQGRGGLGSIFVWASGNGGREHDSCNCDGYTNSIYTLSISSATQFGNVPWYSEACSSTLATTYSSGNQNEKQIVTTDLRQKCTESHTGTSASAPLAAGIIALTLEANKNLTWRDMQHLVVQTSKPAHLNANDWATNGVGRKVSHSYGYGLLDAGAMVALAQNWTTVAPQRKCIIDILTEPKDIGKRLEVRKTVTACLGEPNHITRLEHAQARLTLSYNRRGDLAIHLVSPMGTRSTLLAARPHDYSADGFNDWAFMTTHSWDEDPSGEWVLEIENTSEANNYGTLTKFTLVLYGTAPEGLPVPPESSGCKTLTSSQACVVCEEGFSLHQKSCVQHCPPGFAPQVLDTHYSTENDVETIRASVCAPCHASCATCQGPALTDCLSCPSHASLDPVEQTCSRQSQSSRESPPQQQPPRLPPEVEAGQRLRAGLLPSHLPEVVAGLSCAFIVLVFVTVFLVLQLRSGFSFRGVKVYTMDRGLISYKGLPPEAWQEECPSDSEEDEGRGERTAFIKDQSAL

For the sequence CAMEECSQVLAGNASASA [HC1750], the “furin cleavage Z-score” value was 1.44 (7.5 min), -0.739 (inactive) (15 min) and 1.26 (30 min).
For CALPYLVAYQAGNASASA [HC952], in that order: 0.718 (inactive), -1.65 (inactive) and -1.41 (inactive).
For CACSTRVRRQAGNASASA [FS-120], in that order: 11 (active), 8.81 (active) and 7.5 (active).
In the same order, the values of CAVPYFVRVQAGNASASA [HC615] are -1.87 (inactive), 0.165 (inactive) and -0.325 (inactive).
CALPKRVRRQAGNASASA [FS-1029]: the “furin cleavage Z-score” value (7.5 min) is 11.3 (active), the “furin cleavage Z-score” value (15 min) was 12.3 (active) and the “furin cleavage Z-score” value (30 min) is 8.74 (active).
In the same order, the values of CAFLTRVEAQAGNASASA [HC585] are -0.981 (inactive), 1.44 and -1 (inactive).
Take CAVPERCRRQAGNASASA [FS-1580]: the “furin cleavage Z-score” value is, setting by setting: (7.5 min) 6.62 (active); (15 min) 9.1 (active); (30 min) 6.98 (active).
Take CAVGDLCGSVAGNASASA [HC299]: the “furin cleavage Z-score” value reads like this: (7.5 min) -0.438 (inactive); (15 min) -0.375 (inactive); (30 min) 1.2.
For CATTPCSPSWAGNASASA [HC1899], in that order: 0.637 (inactive), 0.489 (inactive) and -0.787 (inactive).
On to CAPEFFTELDAGNASASA [HC1220], for which the “furin cleavage Z-score” value is, setting by setting: (7.5 min) -0.864 (inactive); (15 min) -0.533 (inactive); (30 min) -1.32 (inactive).
As to CAQRQPFPRDAGNASASA [FS-951], the “furin cleavage Z-score” value reads like this: (7.5 min) 0.0863 (inactive); (15 min) 0.099 (inactive); (30 min) -1.03 (inactive).
In the same order, the values of CAAVQRVPRDAGNASASA [FS-1312] are 6.89 (active), 6.58 (active) and 5.33 (active).
For the sequence CAFVQRVFRDAGNASASA [FS-776], the “furin cleavage Z-score” value is -0.109 (inactive) (7.5 min), -0.244 (inactive) (15 min) and 0.515 (inactive) (30 min).
Take CALQERVPRDAGNASASA [FS-1366]: the “furin cleavage Z-score” value by setting is: (7.5 min) 7.28 (active); (15 min) 7.82 (active); (30 min) 7.62 (active).
For CAVVCCWMSYAGNASASA [HC107], in that order: -0.895 (inactive), 0.873 (inactive) and -1.73 (inactive).
As for CASQPCSAHLAGNASASA [HC2502], the “furin cleavage Z-score” value by setting is: (7.5 min) -0.0566 (inactive); (15 min) 0.435 (inactive); (30 min) 0.0846 (inactive).
In the same order, the values of CARARRGPSPAGNASASA [FS-2131] are -1.25 (inactive), -0.123 (inactive) and -0.828 (inactive).
In the same order, the values of CARARRDAGPAGNASASA [FS-3150] are 10.1 (active), 11.6 (active) and 7.77 (active).
For CARARRDHFSAGNASASA [FS-2642], in that order: 1.38, 1.33 and 3.76 (active).
As to CARARRGTSGAGNASASA [FS-2646], the “furin cleavage Z-score” value (7.5 min) was 3.84 (active), the “furin cleavage Z-score” value (15 min) was 5.25 (active) and the “furin cleavage Z-score” value (30 min) was 5.55 (active).
In the same order, the values of CARHYKSASPAGNASASA [FS-1718] are -1.62 (inactive), -1.27 (inactive) and -1.9 (inactive).
For CARARRGLRGAGNASASA [FS-1817], in that order: 1.71, 0.637 (inactive) and 3.32.
For CARARRSASPAGNASASA [FS-2481], in that order: 8.11 (active), 8.29 (active) and 5.23 (active).
For the sequence CARARRGGGSAGNASASA [FS-2645], the “furin cleavage Z-score” value by setting is: (7.5 min) -0.34 (inactive); (15 min) -0.574 (inactive); (30 min) 0.0356 (inactive).
Turning to CANTPCSAHLAGNASASA [HC2481], the “furin cleavage Z-score” value was -0.479 (inactive) (7.5 min), -0.245 (inactive) (15 min) and 0.352 (inactive) (30 min).
For CAMEECSWHLAGNASASA [HC1728], in that order: -0.727 (inactive), 1.63 and 1.16.
For the sequence CAGNASRCWVAGNASASA [HC277], the “furin cleavage Z-score” value by setting is: (7.5 min) -0.19 (inactive); (15 min) 0.165 (inactive); (30 min) -0.828 (inactive).
In the same order, the values of CARARRGVEVAGNASASA [FS-2647] are 4.52 (active), 5.87 (active) and 6.09 (active).
In the case of CAQLPCEPEPAGNASASA [HC1240], the “furin cleavage Z-score” value was 0.775 (inactive) (7.5 min), -0.524 (inactive) (15 min) and -0.783 (inactive) (30 min).
Consider CAFFSVLIARAGNASASA [HC1585], for which the “furin cleavage Z-score” value runs as follows: (7.5 min) -2.48 (inactive); (15 min) -0.777 (inactive); (30 min) -0.815 (inactive).
For CAYLLPRRGPAGNASASA [HC178], in that order: -0.496 (inactive), -0.768 (inactive) and -0.313 (inactive).
In the same order, the values of CAYLLRRRRNAGNASASA [FS-1620] are 5.7 (active), 4.73 (active) and 3.09.
In the same order, the values of CAHLSRRRRNAGNASASA [FS-1007] are 11.1 (active), 9.66 (active) and 7.89 (active).
Consider CAECTTPCSGAGNASASA [HC1144], for which the “furin cleavage Z-score” value is, setting by setting: (7.5 min) -0.495 (inactive); (15 min) -0.922 (inactive); (30 min) -0.582 (inactive).
CAAIGRSRRVAGNASASA [FS-114]: the “furin cleavage Z-score” value was 2.54 (7.5 min), 1.95 (15 min) and 4.65 (active) (30 min).
For CAAIIPDREVAGNASASA [HC1007], the “furin cleavage Z-score” value (7.5 min) was -0.132 (inactive), the “furin cleavage Z-score” value (15 min) was -0.083 (inactive) and the “furin cleavage Z-score” value (30 min) is -0.0846 (inactive).
CAKSVRKRRVAGNASASA [FS-603]: the “furin cleavage Z-score” value (7.5 min) was 10.7 (active), the “furin cleavage Z-score” value (15 min) is 11.6 (active) and the “furin cleavage Z-score” value (30 min) was 9.56 (active).
In the same order, the values of CAATSRKRRVAGNASASA [FS-1311] are 7.4 (active), 11 (active) and 9.97 (active).
Regarding CALSARRFRVAGNASASA [FS-1371], the “furin cleavage Z-score” value by setting is: (7.5 min) 0.442 (inactive); (15 min) -0.766 (inactive); (30 min) 0.226 (inactive).
In the case of CARSVRKVIVAGNASASA [FS-3099], the “furin cleavage Z-score” value runs as follows: (7.5 min) 0.811 (inactive); (15 min) -1.26 (inactive); (30 min) 0.845 (inactive).
Regarding CAITSCSSNVAGNASASA [HC1552], the “furin cleavage Z-score” value runs as follows: (7.5 min) 0.153 (inactive); (15 min) 0.128 (inactive); (30 min) 0.563 (inactive).
For CAEVVTSTRVAGNASASA [HC2233], in that order: -0.495 (inactive), 0.515 (inactive) and -0.63 (inactive).
Consider CADDDKIVGGAGNASASA [EK7], for which the “furin cleavage Z-score” value by setting is: (7.5 min) -1.75 (inactive); (15 min) -1.15 (inactive); (30 min) -0.908 (inactive).

For the origin of these results see the supplement of paper PMC3545927.
